Structures are written as SMILES. Inconclusive results are not listed. A call without a number means that no potency is given here. Active and inactive are the calls of the source. Calls follow the shape of the dose curve; as a rule, active = well fitted inhibition curve with a large enough effect; inconclusive = small, poorly fitted or top-dose-only effect, or effect the other way; inactive = flat fitted curve, though single readings scatter.
Potency is read from the fitted curve at half-maximal effect.

This test can be described thus: qHTS for Inhibitors of Plasmodium falciparum (GB4) proliferation (AID 504315). Also: nearly all actives have a fitted effect of over 50% in size. Conditions: P. falciparum GB4 in erythrocytes, SYBR Green DNA, 72 h; series mostly up to 6.7 µM. From the text:
Plasmodium falciparum is a virulent malarial parasite that kills 1-2 million people worldwide each year. Malaria not only inflicts tremendous suffering and morbidity on the human population, but has dramatically influenced the course of civilization with profound sociological and economic implications (Shah, S. 2010). Transmitted by mosquitoes, the sporozoite form of the parasite enters the blood stream to infect hepatocytes, where they become merozoites that infect red blood cells (erythrocytes). Within erythrocytes, merozoites begin a […] cycle of growth and division, after which the parasite is released to infect new red blood cells. Gametocytes, which form within erythrocytes as well, circulate in the bloodstream and are ingested by the mosquito, thereby completing the life cycle (see CDC website). To profile malarial lines for differential chemical responses and to identify inhibitors of malarial growth, an assay that measures P. falciparum growth and replication within erythrocytes was employed. This assay uses a DNA binding fluorescent dye (SYBR Green) to detect parasite DNA following cell lysis. Because mature erythrocytes lack DNA, only Plasmodium-derived DNA is detected. The P. falciparum line cp250, derived from a malarial isolate from Cambodia, (Mu, J., et al. 2010) was added to the panel of lines, Dd2, HB3, 7G8 and GB4 in this study. Laboratory of Assay Development and Screening Technology [ADST] and NIH Chemical Genomics Center [NCGC] Boston University, Chemistry Department, Center for Chemical Methodology and Library Development [CMLD-BU] NIH National Institute of Allergy and Infectious Diseases [NIAID]
ADST Assay Protocol Summary: The 1536-well SYBR Green viability assay was based on the method of Bennett et al (2004) and described previously in 1536-well format (Yuan J., et al. 2009). For screening 3 ul culture medium was dispensed into 1536 well black clear bottom plates (Aurora Biotechnologies) using a Multidrop Combi (Thermo Fisher Scientific Inc.), 23 nL compounds in DMSO were added by a pin transfer (Cleveland, P.H. and Koutz, P.J, 2005) using a pin tool-based delivery system (Kalypsys), and 5 ul of erythrocytes infected with P. falciparum one of five lines (cp250, Dd2, HB3, 7G8 or GB4, 0.3% parasitemia, 2.5% hematocrit final concentration) were added. The plates were incubated at 37C in a humidified incubator in 5% CO2 for 72 h, and 2 ul lysis buffer (20 mM Tris HCl, 10 mM EDTA, 0.16% saponin, 1.6% triton X, 10X SYBR Green I (supplied as 10,000X final concentration by Invitrogen) was added to each well. The plates were mixed for 25 sec with gentle shaking and incubated overnight at room temperature in the dark. The following morning, fluorescence intensity at 485(14) nm excitation and 535(25) nm emission wavelengths was measured on an EnVision (Perkin Elmer) plate reader. Plate reads were normalized relative to the control inhibitor (0.29 uM artemisinin) and vehicle (DMSO) wells present on each plate and then corrected by an algorithm using vehicle-only control plates at the beginning and end of the compound plate stack. References Shah, S. (2010). The Fever: how malaria has ruled humankind for 500,000 years. New York, Sarah Crichton Books. CDC web site, http://www.cdc.gov/malaria/about/biology/index.html Mu, J., Myers, R.A., Jiang, H., Liu, S., Ricklefs, S., Waisberg, M., Chotivanich, K., Wilairatana, P., Krudsood, S., White, N.J., et Plasmodium falciparum genome-wide scans for positive selection, recombination hot spots and resistance to antimalarial drugs Nature Genetics 2010, 42, pp 268-271 Bennett TN, Paguio, M., Gligorijevic, B., Seudieu, C., Kosar, A. D., Davidson, E., and Roepe, P. D. Novel, rapid, and inexpensive cell-based quantification of antimalarial drug efficacy Antimicrobial Agents Chemother. 2004, 48(5): pp 1807-10 Yuan J, Johnson RL, Huang RL, Wichterman J, Jiang HY, Hayton K, Fidock DA, Wellems TE, Inglese J, Austin CP, Su XZ. […]
On the technique in general: In qHTS, concentration-response curves come from the screen itself.
Take `O=C1C2=C(C(=O)c3ccccc31)[C@H]1O[C@](CCCCN3C(=O)c4ccccc4C3=O)(Cc3c1ccc1ccccc31)O2`: the Potency was 1.69 µM (active).
The value for `CC(CCN1CCCc2nc(C)c(C)cc21)=NOC[C@@H](O)COCc1ccco1` was “inactive”.
Regarding `CC1=C[C@@H](COCc2ccccc2)O[C@@]2(C1)C(=O)N(CC1CC1)c1ccccc12`, the Potency result was “inactive”.
The same measure for `COc1ccc2c(c1)O[C@H](c1ccc3c(c1)OCO3)[C@@H](OC(=O)Nc1cc(OC)c(OC)c(OC)c1)C2=O`: “inactive”; for `CCC(=O)OC1(C)C(=O)C=C2C=C(CCCC(=O)OC)OC=C2C1=O` (stereo not given): “inactive”; for `CC1=CC[C@@H](C)O[C@@]2(C1)C(=O)Nc1ccccc12`: “inactive”.
On to `COC(=O)C(c1ccc(OC)c(OC)c1)C1c2ccccc2C=C(C)N1C(=O)OC` (stereo not given), for which the Potency entry was “inactive”.
For the molecule `COC(=O)CCC(=O)OC1(C)C(=O)C=C2C=C(C3CC3)N(CCc3c[nH]c4ccccc34)C=C2C1=O` (stereo not given), the Potency result is “inactive”.
The value for `CCCCC1=CC2=CC(=O)C(C)(O)C(=O)C2=CO1` (stereo not given) was “inactive”.
As to `COC(=O)C1=C(C(=O)OC)[C@@H]2N(C)c3ccccc3[C@@]23CCC(=O)N(Cc2cc(OC)c(OC)c(OC)c2)C3=N1`, the Potency entry was “inactive”.
On to `COC(=O)C1=C(C(=O)OC)[C@@H]2N(C)c3ccccc3[C@@]23CCC(=O)N(Cc2ccco2)C3=N1`, for which the Potency entry is “inactive”.
In the case of `C=CC(=O)N1C(=O)c2ccccc2S1(=O)=O`, the Potency entry is “inactive”.
The same measure for `CC(=O)C1=C(C)N(CC#C[Si](C)(C)C)C(=O)N(C(C)=O)C1c1ccccc1` (stereo not given): “inactive”.
For `C=CC1=C2C=C(C3CC3)N(CC3CC3)C=C2C(=O)C(C)(OC(=O)c2ccco2)C1=O` (stereo not given), the Potency result was “inactive”.
For the molecule `COc1cc2c(cc1OC)[C@@H]1O[C@](c3ccsc3)(C2)OC2=C1C(=O)OC1(CCCCC1)C2`, the Potency entry is “inactive”.
Turning to `C#CCCCON=C1C[C@@H](O)[C@H](O)[C@H]2[C@@H]3C(=O)N(c4ccc(F)cc4F)C(=O)[C@@H]3CC[C@@H]12`, the Potency result is “inactive”.
Regarding `C=CC1=C2C=C(C3CC3)N(CCOC)C=C2C(=O)C(C)(OC(=O)c2ccco2)C1=O` (stereo not given), the Potency result is “inactive”.
As to `C#CCN1C(=O)CC[C@@]23C1=NC(C(=O)OC)=C(C(=O)OC)[C@@H]2N(C)c1ccccc13`, the Potency result was “inactive”.
Consider `CC#CCC1(C(=O)OC)C(=O)NC[C@H]1c1ccccc1` (stereo not given in full), for which the Potency result was “inactive”.
For the molecule `COc1cc(CCN2C(=O)NC(c3ccccc3)C(C(C)=O)=C2C)cc(OC)c1OC` (stereo not given), the Potency result was “inactive”.
`CCN1C(=NCCCCO)NC(c2cccc(C(F)(F)F)c2)C(C(=O)OC)=C1C` (stereo not given): the Potency entry was “inactive”.
The value for `O=C(NCCOc1ccccc1)O[C@@H]1C(=O)c2cc(Br)ccc2O[C@H]1c1ccc2c(c1)OCO2` was “inactive”; that for `CCCC[C@]12Cc3ccccc3[C@H](O1)c1c(cc(-c3ccccc3)oc1=O)O2` was 1.69 µM (active).
On to `COC1=C[C@H](C(=O)NCc2ccccc2)[C@H](C)[C@@H](c2ccccc2)CC1=O`, for which the Potency entry is “inactive”.
Turning to `COC1=CC2C(=O)C(C(c3ccccc3)C2C)C1(C)O` (stereo not given), the Potency result was “inactive”.
As to `C[C@H]1CCCC(=O)N[C@@H](c2ccccc2)[C@@H](C)CCCC(=O)N[C@@H]1c1ccccc1`, the Potency result was “inactive”.
`Cc1cc2c(c(=O)o1)[C@H]1O[C@](CCCCN3C(=O)c4ccccc4C3=O)(Cc3cc(C#N)ccc31)O2`: the Potency result is “inactive”.
For `COC(=O)[C@@H]1CC[C@H](C)[C@@H](c2ccc(C)cc2)N1C(=O)c1ccc(C=NOC[C@@H](O)[C@H]2O[C@@H]3OC(C)(C)O[C@H]3[C@@H]2O)cc1`, the Potency entry was “inactive”.
As to `COc1cccc([C@H]2Oc3ccc(OC)cc3C(=NOC[C@@H](C)[C@H](OCc3ccccc3)C(C)C)[C@H]2O)c1`, the Potency entry is “inactive”.
As to `C=C[C@@]1(C)CCC=C2C(=O)CCC[C@H]21`, the Potency result is “inactive”.
With `C=CCN1C=C2C(=O)C(C)(OC(=O)c3ccc(OC)cc3)C(=O)C(c3ccco3)=C2C=C1CCCC` (stereo not given), the Potency entry is “inactive”.
The same measure for `C=CC[C@@](C(C)=O)(C(=O)OC)[C@@H](NC(=O)OC(C)(C)C)c1ccccc1`: “inactive”; for `COc1ccc(OC[C@H]2CN3[C@H](c4ccc(Br)cc4)[C@H](C)CC[C@H]3C(=O)O2)cc1`: “inactive”.
Regarding `C[C@H](O)CON1C(=O)c2ccccc2C1=O`, the Potency entry is “inactive”.
Consider `COC(=O)C1=C(C)N(Cc2ccco2)C(=O)NC1c1ccco1` (stereo not given), for which the Potency entry was “inactive”.
As for `O=C1CCC=C1C(O)c1ccc2c(c1)OCO2` (stereo not given), the Potency entry is “inactive”.
Turning to `COC(=O)C1=C(C(=O)OC)[C@@H]2N(Cc3ccccc3)c3ccccc3[C@@]23C[C@@H](C(=O)OC)N(C(=O)NCc2ccccc2)C3=C1`, the Potency entry was “inactive”.
As for `COC(=O)CC=C[C@@H](C)[C@@H](C=NO[C@@H](C)c1cn([C@H](CO)Cc2ccccc2)nn1)NS(=O)(=O)c1ccc(C)cc1`, the Potency result was “inactive”.
For the molecule `COc1cccc([C@@H]2NC(=O)CC=C[C@H](C)[C@H](c3cccc(OC)c3)NC(=O)CC=C[C@H]2C)c1`, the Potency entry was “inactive”.
`COC1=C[C@H](C(=O)NCc2ccccc2)[C@@]2(C)Cc3ccccc3[C@@H]2CC1=O`: the Potency entry was “inactive”.

Source of the values: PubChem BioAssay (NCATS).
